Bioassay records from PubChem BioAssay.
APP 5'UTR act = activates APP 5'UTR luciferase reporter; 190,000 tested, 1% active; SH-SY5Y APP 5'UTR luciferase reporter, luminescence; zero percent = DMSO vehicle wells; AID 1276; activation, % at 2 µM;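 active means activation above a set limit, based on mean plus 3 SD of controls, cut at about 140% in these data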
APP 5UTR inh = APP translation inhibition; SH-SY5Y APP 5'UTR-luciferase reporter, luminescence; inhibition, % at 2 µM; 190,000 tested, 0.82% active; AID 1285;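 active means inhibition above a set limit, derived from the sample mean plus 3 SD, cut at about 45% in these data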
NF-kB expr up = raises NF-kB expression in human neuronal cells | NF-kB reporter expression; active compounds read high | fold change at 12.5 µM | 190,000 tested, 1.6% active; in the data active means fold change above about 3.3
STAT1 act = activators of IFN-gamma induced STAT1 signaling. NIH 3T3 STAT1-luciferase reporter, luminescence; 100% = IFN-gamma alone, no compound. activation (% of control), % at 5.5 µM. 200,000 tested, 2.6% active. AID 932;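 active means activation above the screen-wide mean activation plus 3 SD, cut at about 130% in these data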;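 further: raw ratio to IFN-gamma control signal so 100% means no change and 0% no light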
Wee1 degr inh = inhibitors of human Wee1 degradation | P30291 | reporter increase, % at 5 µM | HeLa Luc-Wee1K328M stability, luciferase luminescence; 100% = proteasome inhibitor MG132 effect | 220,000 tested, 1.2% active;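 active means activation above the mean of all tested compounds plus 3 SD, set per screening run, cut at about 8.8% in these data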;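 further: cells exposed to compound for 20 h before luminescence read; 0% = DMSO alone and 100% = MG132 at 30 µM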
Target sequence (P30291 whole entry K328M): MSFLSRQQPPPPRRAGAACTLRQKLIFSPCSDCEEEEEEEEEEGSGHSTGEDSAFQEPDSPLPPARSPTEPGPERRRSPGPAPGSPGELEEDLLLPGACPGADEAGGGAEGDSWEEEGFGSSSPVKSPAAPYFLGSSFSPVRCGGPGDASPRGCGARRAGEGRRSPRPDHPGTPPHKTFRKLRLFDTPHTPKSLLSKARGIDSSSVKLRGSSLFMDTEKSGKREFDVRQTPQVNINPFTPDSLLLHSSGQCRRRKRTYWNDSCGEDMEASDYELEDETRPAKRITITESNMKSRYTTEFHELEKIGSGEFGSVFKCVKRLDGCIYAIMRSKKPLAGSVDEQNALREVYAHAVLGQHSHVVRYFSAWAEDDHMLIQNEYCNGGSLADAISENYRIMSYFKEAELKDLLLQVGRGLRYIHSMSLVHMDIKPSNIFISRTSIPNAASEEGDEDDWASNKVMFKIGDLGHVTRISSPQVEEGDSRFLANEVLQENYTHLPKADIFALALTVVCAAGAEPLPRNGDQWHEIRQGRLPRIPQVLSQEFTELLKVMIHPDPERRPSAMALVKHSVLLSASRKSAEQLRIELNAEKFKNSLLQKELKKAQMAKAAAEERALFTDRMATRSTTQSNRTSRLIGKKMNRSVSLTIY
Hsp70 act = Hsp70 transcriptional activation, primary screen; activation, % at 10 µM; HeLa Hsp70 promoter luciferase reporter, luminescence; scaled: vehicle 0, proteasome-inhibitor control 100%; 200,000 tested, 0.04% active; AID 1203;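 active means activation above the mean across all tested compounds plus 3 SD, cutoff set per campaign, cut at about 5.5% in these data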;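 further: 100% = MG132 at 30 µM as the positive control and 0% = DMSO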
* = called active by the depositor. Hits are enriched below; roughly 4.8% of the tested compounds scored in any of these assays.

Results for CCCc1ccc(-c2cc(C(=O)NN3CCOCC3)c3ccccc3n2)cc1 ?
APP 5'UTR act: 39.3; APP 5UTR inh: -39.3; NF-kB expr up: 1.19; STAT1 act: 119.9; Wee1 degr inh: 0.2; Hsp70 act: 0.0

How did O=C(Nc1nc2ccccc2[nH]1)c1ccccc1 do in these assays?
APP 5'UTR act: 214.2*; APP 5UTR inh: -214.2; NF-kB expr up: 3.22; STAT1 act: 94.8; Wee1 degr inh: 3.0; Hsp70 act: -0.1

How did Nc1ccc(O)cc1C(=O)OCC(=O)c1ccc(C2CCCCC2)cc1 do in these assays?
APP 5'UTR act: -48.9; APP 5UTR inh: 48.9*; NF-kB expr up: 6.77*; STAT1 act: 106.7; Wee1 degr inh: -1.6; Hsp70 act: -0.3

Results for Cc1cccnc1NC(=S)NC(=O)c1cccs1 ?
APP 5'UTR act: 198.5*; APP 5UTR inh: -198.5; NF-kB expr up: 5.05*; STAT1 act: 173.5*; Wee1 degr inh: 12.6*; Hsp70 act: 0.6

How did O=C(O)CCc1nc(-c2cccs2)no1 do in these assays?
APP 5'UTR act: -1.9; APP 5UTR inh: 1.9; NF-kB expr up: 1.07; STAT1 act: 96.4; Wee1 degr inh: -3.5; Hsp70 act: -0.3

What do the screens show for `S=c1[nH]nc(-c2ccncc2)n1/N=C/C=C/c1ccco1`?
APP 5'UTR act: -1.6; APP 5UTR inh: 1.6; NF-kB expr up: 1.02; STAT1 act: 92.1; Wee1 degr inh: -1.6; Hsp70 act: 0.1

How did Cc1cccn2cc(-c3ccc(Cl)cc3)nc12 do in these assays?
APP 5'UTR act: 254.4*; APP 5UTR inh: -254.4; NF-kB expr up: 9.6*; STAT1 act: 90.5; Wee1 degr inh: 1.5; Hsp70 act: 0.2

How did CC(C)(C)c1ccc(C(=O)Nc2ccc(NC(=O)c3ccco3)cc2)cc1 do in these assays?
APP 5'UTR act: 10.5; APP 5UTR inh: -10.5; NF-kB expr up: 1.36; STAT1 act: 103.0; Wee1 degr inh: -0.3; Hsp70 act: 0.1

What do the screens show for `CCOc1ccc(C(C)(C)C)cc1S(=O)(=O)n1nc(C)cc1C`?
APP 5'UTR act: 0.1; APP 5UTR inh: -0.1; NF-kB expr up: 1.3; STAT1 act: 95.1; Wee1 degr inh: -0.5; Hsp70 act: 0.0

Results for O=C(CSc1nnc(-c2cccs2)n1Cc1ccccc1)NCc1ccc2c(c1)OCO2 ?
APP 5'UTR act: 13.1; APP 5UTR inh: -13.1; NF-kB expr up: 0.89; STAT1 act: 95.2; Wee1 degr inh: -3.1; Hsp70 act: -0.3

Results for Cc1ccnc(SCC(=O)c2ccc(Br)cc2)c1C#N ?
APP 5'UTR act: 106.8; APP 5UTR inh: -106.8; NF-kB expr up: 2.91; STAT1 act: 146.1*; Wee1 degr inh: 6.0; Hsp70 act: 0.5

Results for COc1ccc(S(=O)(=O)N2Cc3ccccc3CC2C(=O)Nc2nccs2)cc1 (configuration not stated) ?
APP 5'UTR act: 180.1*; APP 5UTR inh: -180.1; NF-kB expr up: 1.61; STAT1 act: 120.6; Wee1 degr inh: 0.5; Hsp70 act: 0.0

What do the screens show for `CCCCOC(=O)Nc1nc2ccc(OC)cc2s1`?
APP 5'UTR act: 31.5; APP 5UTR inh: -31.5; NF-kB expr up: 2.2; STAT1 act: 119.0; Wee1 degr inh: -0.8; Hsp70 act: -0.4

How did CCc1cc(C(=O)NNC(=S)Nc2cccc(C)c2)cs1 do in these assays?
APP 5'UTR act: 161.9*; APP 5UTR inh: -161.9; NF-kB expr up: 2.81; STAT1 act: 114.4; Wee1 degr inh: 1.2; Hsp70 act: 0.9

Results for O=C(CSc1ccc(-c2cccc([N+](=O)[O-])c2)nn1)N1CCCC1 ?
APP 5'UTR act: 16.9; APP 5UTR inh: -16.9; NF-kB expr up: 1.11; STAT1 act: 108.3; Wee1 degr inh: -2.4; Hsp70 act: 0.0

How did Cc1cc2ncc(-c3ncc(C(F)(F)F)cc3Cl)cn2n1 do in these assays?
APP 5'UTR act: 138.2*; APP 5UTR inh: -138.2; NF-kB expr up: 0.91; STAT1 act: 74.8; Wee1 degr inh: 1.0; Hsp70 act: -0.3

How did Cc1csc(NC(=O)CSc2nsc(SCC(=O)Nc3nc(C)cs3)c2C#N)n1 do in these assays?
APP 5'UTR act: 126.2; APP 5UTR inh: -126.2; NF-kB expr up: 1.72; STAT1 act: 132.0*; Wee1 degr inh: 2.6; Hsp70 act: 0.2

What do the screens show for `Cc1ccc(S(=O)(=O)N2CCCC2C(=O)n2nc(C)cc2C)cc1` (configuration not stated)?
APP 5'UTR act: 4.6; APP 5UTR inh: -4.6; NF-kB expr up: 0.96; STAT1 act: 102.6; Wee1 degr inh: 1.4; Hsp70 act: 0.4

How did CC1=C(C(N)=O)C(c2cccs2)n2ncnc2N1 (configuration not stated) do in these assays?
Wee1 degr inh: 1.1

How did O=S(=O)(Nc1nc2ccccc2nc1N1CCN(c2ccccc2)CC1)c1ccc(F)cc1 do in these assays?
APP 5'UTR act: -2.3; APP 5UTR inh: 2.3; NF-kB expr up: 0.94; STAT1 act: 105.5; Wee1 degr inh: -2.7; Hsp70 act: -0.2

Results for O=C(O/N=C(\c1ccccc1)c1ccncc1)c1ccccc1Cl ?
APP 5'UTR act: 1.8; APP 5UTR inh: -1.8; NF-kB expr up: 1.18; STAT1 act: 100.4; Wee1 degr inh: 9.6*; Hsp70 act: -0.2

Results for O=C(Oc1cccc(-c2cnc3ccccc3n2)c1)c1ccco1 ?
APP 5'UTR act: 122.4; APP 5UTR inh: -122.4; NF-kB expr up: 3.49*; STAT1 act: 104.8; Wee1 degr inh: 1.6; Hsp70 act: 0.0

What do the screens show for `Cc1nc(-c2ccc(C(=O)Nc3ccccc3F)cc2)cs1`?
APP 5'UTR act: 111.6; APP 5UTR inh: -111.6; NF-kB expr up: 3.4*; STAT1 act: 31.1; Wee1 degr inh: -3.5; Hsp70 act: -0.4

What do the screens show for `COc1ccccc1N1CCN(C(=O)C2c3ccccc3Oc3ccccc32)CC1`?
APP 5'UTR act: -87.0; APP 5UTR inh: 87.0*; NF-kB expr up: 1.22; STAT1 act: 109.1; Wee1 degr inh: 4.8; Hsp70 act: -0.4

What do the screens show for `C=CCOc1nc(N2CCCC2)nc(N2CCCC2)n1`?
APP 5'UTR act: 0.3; APP 5UTR inh: -0.3; NF-kB expr up: 0.72; STAT1 act: 97.1; Wee1 degr inh: -0.5; Hsp70 act: -0.4

How did Cn1cccc1-c1nc2ccc(NC(=O)c3ccccc3)cc2[nH]1 do in these assays?
APP 5'UTR act: 24.2; APP 5UTR inh: -24.2; NF-kB expr up: 1.14; STAT1 act: 105.8; Wee1 degr inh: 10.2*; Hsp70 act: -0.1

Results for N#Cc1cnc(SCC(=O)c2ccccc2)nc1N ?
APP 5'UTR act: 11.5; APP 5UTR inh: -11.5; NF-kB expr up: 1.26; STAT1 act: 99.1; Wee1 degr inh: 1.2; Hsp70 act: 0.4

Results for CCOC(=O)c1sc(NC(=O)C2CC2)cc1C ?
APP 5'UTR act: 15.2; APP 5UTR inh: -15.3; NF-kB expr up: 1.04; STAT1 act: 95.9; Wee1 degr inh: -2.3; Hsp70 act: -0.1

How did CN1CCN(c2ncnc3c2sc2nc(N4CCOCC4)c4c(c23)CCC4)CC1 do in these assays?
APP 5'UTR act: -3.6; APP 5UTR inh: 3.6; STAT1 act: 98.5; Wee1 degr inh: -0.9; Hsp70 act: -0.5
